# Source: paper PMC12136788
# In all, about 24,000 sequences were measured (“enrichment r”: median about 0.99, highest 2% from about 3.7 on). Only a selection was taken, and the highest values are over-represented in it overall.
# B1: 16459948_16460068_3699_3pUTR_ENSMUSG00000024639_ENSMUST00000025541|mouse|control|control (ssRNA)
# RNA: GGGAGUUCUACAGUCCGACGAUCAUCCCUAGUCAGAAAUAAACUGACAAAUUUACAUUCUCCUCUCUUAAAAAAGUAAAUAAAAUAACAUUAUUCAAAAUGUGAAUUAGCUAUAAGACAUACAAUUACAUAGAUACAUAUCAACAACAGAGGAUUGAGCAUCA
# B2: chr5:151611259:151611260:+_ENSMUSG00000034021_ENSMUST00000016569|mus_mus|FALSE|FALSE (ssRNA)
# RNA: GGGAGUUCUACAGUCCGACGAUCGCAUUUCUGAACAUAAUGUUCAAGAAGUAAUAUCUAUACACAAUAACAUUCUAGACUAUUAAAAGCCCAUUCAAAUUACAGAAUUUUAUUGAUACAGUAGAUUAAUAUAAACUGAAAAAACAACAGAGGAUUGAGCAUCA
# B3: chr17:64801638:64801639:+_ENSG00000154229_ENST00000413366|hu_hu|motif|central (ssRNA)
# RNA: GGGAGUUCUACAGUCCGACGAUCAUCAAAUACAUAUAUAUACACACACAUAUGUAGUAAGAGCCUAAUCUAUCACGUAAACGGGCCAUUCAUUUUUGAAAUUUUAUCUACAUUUAAAAAGUAAUCUAUCUGAUACAGUGCCCACAACAGAGGAUUGAGCAUCA
# B4: 66017293_66045708_550_CDS_ENSMUSG00000056515_ENSMUST00000070673|mouse|control|control (ssRNA)
# RNA: GGGAGUUCUACAGUCCGACGAUCAGCGUCCUUCAGGGGCACCUCCCUAAUAUCAGAGAGGUCACACUUGUUCCCAGCAAUCGCCAUCACAAUGUUUUCUGGGCCGUGCUCCUUCAGCUCCUUGACCCAUUUUUUCAAGGUAUGCAACAGAGGAUUGAGCAUCA
# B5: 31370942_31371062_1482_CDS_ENSMUSG00000006307_ENSMUST00000006470|mouse|control|control (ssRNA)
# RNA: GGGAGUUCUACAGUCCGACGAUCUCCUGUGGUGGUGCUAGGGUUUGGAGUGGGAGAAAGGGUGCCCUCUGGUCCUGACCGAGCAGCUUCCCUCUCUGCCCGCUGGCUAGGAGUCAGGGGAGGCCUGCCCCUCUUCCUAGAGCACAACAGAGGAUUGAGCAUCA
# B6: chr2:27806210:27806211:+_ENSMUSG00000026837_ENSMUST00000028280|mus_hu|FALSE|FALSE (ssRNA)
# RNA: GGGAGUUCUACAGUCCGACGAUCUGUGGUUUCUUUGGCAGCUUCCACGGGCUUCUUGCUGGGGGUGGGCUCCUUCCCUAGGUCUUCGGGGUCUUCGUAGUAGGGGUAUUCGUAGUAAUAGGUCUCACCCUCGCCGUCUCCUUCCAACAGAGGAUUGAGCAUCA
# B7: chr6:41757443:41757444:+_ENSG00000214736_ENST00000398881|hu_mus|hu_hu_hu_mus_False|18_108 (ssRNA)
# RNA: GGGAGUUCUACAGUCCGACGAUCGAACUGUCUGCUGGCAACAUCUCAGCCGACACUGGGGGAUGGGGGGGCAGUGGGGGGGGGUUCAGGCAAGGAGAGGGAGUCAACUUCAGCUGCUCAAACUUCAGGAUCUUGUGGUCACAGCAACAGAGGAUUGAGCAUCA
# B8: 8158834_8158954_592_CDS_ENSG00000178921_ENST00000314666|human|control|control (ssRNA)
# RNA: GGGAGUUCUACAGUCCGACGAUCAGGGCCAUUGAGGGGUUCCGGCAUGCUCUCAGGGGAGAAACUCUGGAUGGGAUGGGGGAAGUGCUGCUCUGUCAUCCGGUCGUGCAGGGUAGCCAGAGCAAUGGCUUCCACCUCAGCUGACAACAGAGGAUUGAGCAUCA
# B9: 53358179_53360397_419_3pUTR_ENSMUSG00000033054_ENSMUST00000035850|mouse|control|control (ssRNA)
# RNA: GGGAGUUCUACAGUCCGACGAUCCAUCGCUGCCGCUUGAUUUCUGCAAUUCCAUUUCUCGUUCGAGCUCUCUGAUGGGCAGCAAACCCUGGAGAACUGUGCAUGCUCCUGAUCUGAGAGAGUGUGUGGUCUAGCUUCUUCCAUCAACAGAGGAUUGAGCAUCA
# B10: chr6:41757443:41757444:+_ENSG00000214736_ENST00000398881|hu_mus|hu_hu_hu_mus_False|58_108 (ssRNA)
# RNA: GGGAGUUCUACAGUCCGACGAUCGAACUGUCUGCUGGCAACAUCUCAGCCGACACUGGGGGAUGGGGGGGCAGUGGGAAACUAGGCAGGCAAGGAGAGGGAGUCAACUUCAGCUGCCACUCAGGUAGGAUCUUGUGGUCACAGCAACAGAGGAUUGAGCAUCA
# B11: chr6:43255143:43255144:+_ENSG00000146216_ENST00000259750|hu_hu|FALSE|FALSE (ssRNA)
# RNA: GGGAGUUCUACAGUCCGACGAUCCUCAGGCCCCCUUCUUCCUCCCAGCUCCAAACCAGGGUGUUGUUGGUCCUGGGGCAGAGGUGAGGCUGGGGGCCCUACAUUCACGGUUCGGUUGGUGGCAAGGAGCAGGCCCAGGGCCUGCAACAGAGGAUUGAGCAUCA
# B12: chr6:41757443:41757444:+_ENSG00000214736_ENST00000398881|hu_mus|hu_hu_hu_mus_False|8_108 (ssRNA)
# RNA: GGGAGUUCUACAGUCCGACGAUCGAACUGUCUGCUGGCAACAUCUCAGCCGACACUGGGGGAUGGGGGGGCAGUGGGGGGGGGUUCAGGCAAGGAGAGGGAGUCAACUUCAGCUGCCACUCAGGUAGCUGCCAUCAGUCACAGCAACAGAGGAUUGAGCAUCA
# B13: 25965218_25965338_4171_CDS_ENSG00000143970_ENST00000336112|human|control|control (ssRNA)
# RNA: GGGAGUUCUACAGUCCGACGAUCGCCUCUAUAGCUUGGCCCUAUCUGGGUGGGGCUUCCAUACAACUUCGGGGUUUGCAGGGGUGGAAGGAGUAGGGGCUGGUGGGUGGGGCUGUCUGCAGGCAGAGGAAGAACAGUAGAACUCAACAGAGGAUUGAGCAUCA
# B14: chr5:138654669:138654670:+_ENSG00000015479_ENST00000502499|hu_hu|motif|central (ssRNA)
# RNA: GGGAGUUCUACAGUCCGACGAUCUUUCUUUAUUCUUUUAUACUUCUGGGAUAAAUGAACUCUCACUGGCUUGCCAAAUACGGACGCUGGUGUGGUUGUGUAAUAAUCCACUGCGGCCUGAGCAUCCUCUGUGGUUGCCAUUUCCAACAGAGGAUUGAGCAUCA
# Target: T1, UNK ZnF1-3 (human, UniProt Q9C0B0 31-174)
# T1 sequence: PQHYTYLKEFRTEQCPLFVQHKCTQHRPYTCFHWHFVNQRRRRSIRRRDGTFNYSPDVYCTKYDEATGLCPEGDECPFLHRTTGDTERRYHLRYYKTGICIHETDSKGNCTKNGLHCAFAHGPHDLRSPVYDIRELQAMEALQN
# Assay: nsRBNS (natural sequence RNA bind-n-seq); RBNS binding buffer (assumed for nsRBNS): 25 mM Tris pH 7.5, 150 mM KCl, 3 mM MgCl2, 0.01% Triton X-100, 500 ug/ml BSA, 20 U/ml SUPERase-In, 4 C; UNK is unkempt and MSI1 is Musashi-1; names of the RNAs are library labels; protein concentration not given here; high values mean tight binding
row,Binder,binding signal [enrichment R]
1,B1,1.33
2,B2,11
3,B3,1.16
4,B4,0.683
5,B5,0.887
6,B6,0.604
7,B7,4.19
8,B8,0.632
9,B9,0.827
10,B10,1.42
11,B11,0.703
12,B12,5.65
13,B13,5.58
14,B14,0.487
